Laboratory results as given in ChEMBL document CHEMBL2218924, “A broad activity screen in support of a chemogenomic map for kinase signalling research and drug discovery” (Biochem J, 2013).

Assays:
[1] = target: Ribosomal protein S6 kinase beta-1 (Homo sapiens) (UniProt P23443); conditions: at 1 µM
[2] = target: Ribosomal protein S6 kinase beta-1 (Homo sapiens) (UniProt P23443); conditions: at 10 µM
[3] = target: Serine/threonine-protein kinase Nek6 (Homo sapiens) (UniProt Q9HC98); conditions: at 1 µM
[4] = target: Serine/threonine-protein kinase Nek6 (Homo sapiens) (UniProt Q9HC98); conditions: at 10 µM
[5] = target: Serine/threonine-protein kinase Nek7 (Homo sapiens) (UniProt Q8TDX7); conditions: at 1 µM
[6] = target: Serine/threonine-protein kinase Nek7 (Homo sapiens) (UniProt Q8TDX7); conditions: at 10 µM
[7] = target: T1, Serine/threonine-protein kinase NLK (Homo sapiens) (UniProt Q9UBE8); conditions: at 1 µM
T1 sequence (whole entry): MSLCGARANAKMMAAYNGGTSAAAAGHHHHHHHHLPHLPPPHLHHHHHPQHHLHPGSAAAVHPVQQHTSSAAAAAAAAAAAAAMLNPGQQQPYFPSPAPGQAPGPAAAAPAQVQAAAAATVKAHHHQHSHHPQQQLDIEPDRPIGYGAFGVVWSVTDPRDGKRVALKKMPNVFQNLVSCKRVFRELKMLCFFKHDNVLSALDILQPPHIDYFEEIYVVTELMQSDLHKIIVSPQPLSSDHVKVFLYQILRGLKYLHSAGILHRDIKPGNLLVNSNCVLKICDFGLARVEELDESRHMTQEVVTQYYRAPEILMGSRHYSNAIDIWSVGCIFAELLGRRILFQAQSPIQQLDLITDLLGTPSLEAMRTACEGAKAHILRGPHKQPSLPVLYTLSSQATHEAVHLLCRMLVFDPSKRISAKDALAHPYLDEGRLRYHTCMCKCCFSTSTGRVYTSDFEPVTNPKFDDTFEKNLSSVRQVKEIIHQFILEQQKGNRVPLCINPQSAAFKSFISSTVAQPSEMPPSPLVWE

[8] = target: T1, Serine/threonine-protein kinase NLK (Homo sapiens); conditions: at 10 µM
[9] = target: Serine/threonine-protein kinase PAK 2 (Homo sapiens) (UniProt Q13177); conditions: at 1 µM
[10] = target: Serine/threonine-protein kinase PAK 2 (Homo sapiens) (UniProt Q13177); conditions: at 10 µM
[11] = target: Serine/threonine-protein kinase PAK 4 (Homo sapiens) (UniProt O96013); conditions: at 1 µM
[12] = target: Serine/threonine-protein kinase PAK 4 (Homo sapiens) (UniProt O96013); conditions: at 10 µM
[13] = target: Serine/threonine-protein kinase PAK 5 (Homo sapiens) (UniProt Q9P286); conditions: at 1 µM
[14] = target: Serine/threonine-protein kinase PAK 5 (Homo sapiens) (UniProt Q9P286); conditions: at 10 µM
[15] = target: Serine/threonine-protein kinase PAK 6 (Homo sapiens) (UniProt Q9NQU5); conditions: at 1 µM
[16] = target: Serine/threonine-protein kinase PAK 6 (Homo sapiens) (UniProt Q9NQU5); conditions: at 10 µM
[17] = target: PAS domain-containing serine/threonine-protein kinase (Homo sapiens) (UniProt Q96RG2); conditions: at 10 µM
[18] = target: Activated CDC42 kinase 1 (Homo sapiens) (UniProt Q07912); conditions: at 1 µM
[19] = target: Activated CDC42 kinase 1 (Homo sapiens) (UniProt Q07912); conditions: at 10 µM
[20] = target: ALK tyrosine kinase receptor (Homo sapiens) (UniProt Q9UM73); conditions: at 1 µM
Chain of ALK tyrosine kinase receptor (Homo sapiens) (Q9UM73 19-1620 limits assumed): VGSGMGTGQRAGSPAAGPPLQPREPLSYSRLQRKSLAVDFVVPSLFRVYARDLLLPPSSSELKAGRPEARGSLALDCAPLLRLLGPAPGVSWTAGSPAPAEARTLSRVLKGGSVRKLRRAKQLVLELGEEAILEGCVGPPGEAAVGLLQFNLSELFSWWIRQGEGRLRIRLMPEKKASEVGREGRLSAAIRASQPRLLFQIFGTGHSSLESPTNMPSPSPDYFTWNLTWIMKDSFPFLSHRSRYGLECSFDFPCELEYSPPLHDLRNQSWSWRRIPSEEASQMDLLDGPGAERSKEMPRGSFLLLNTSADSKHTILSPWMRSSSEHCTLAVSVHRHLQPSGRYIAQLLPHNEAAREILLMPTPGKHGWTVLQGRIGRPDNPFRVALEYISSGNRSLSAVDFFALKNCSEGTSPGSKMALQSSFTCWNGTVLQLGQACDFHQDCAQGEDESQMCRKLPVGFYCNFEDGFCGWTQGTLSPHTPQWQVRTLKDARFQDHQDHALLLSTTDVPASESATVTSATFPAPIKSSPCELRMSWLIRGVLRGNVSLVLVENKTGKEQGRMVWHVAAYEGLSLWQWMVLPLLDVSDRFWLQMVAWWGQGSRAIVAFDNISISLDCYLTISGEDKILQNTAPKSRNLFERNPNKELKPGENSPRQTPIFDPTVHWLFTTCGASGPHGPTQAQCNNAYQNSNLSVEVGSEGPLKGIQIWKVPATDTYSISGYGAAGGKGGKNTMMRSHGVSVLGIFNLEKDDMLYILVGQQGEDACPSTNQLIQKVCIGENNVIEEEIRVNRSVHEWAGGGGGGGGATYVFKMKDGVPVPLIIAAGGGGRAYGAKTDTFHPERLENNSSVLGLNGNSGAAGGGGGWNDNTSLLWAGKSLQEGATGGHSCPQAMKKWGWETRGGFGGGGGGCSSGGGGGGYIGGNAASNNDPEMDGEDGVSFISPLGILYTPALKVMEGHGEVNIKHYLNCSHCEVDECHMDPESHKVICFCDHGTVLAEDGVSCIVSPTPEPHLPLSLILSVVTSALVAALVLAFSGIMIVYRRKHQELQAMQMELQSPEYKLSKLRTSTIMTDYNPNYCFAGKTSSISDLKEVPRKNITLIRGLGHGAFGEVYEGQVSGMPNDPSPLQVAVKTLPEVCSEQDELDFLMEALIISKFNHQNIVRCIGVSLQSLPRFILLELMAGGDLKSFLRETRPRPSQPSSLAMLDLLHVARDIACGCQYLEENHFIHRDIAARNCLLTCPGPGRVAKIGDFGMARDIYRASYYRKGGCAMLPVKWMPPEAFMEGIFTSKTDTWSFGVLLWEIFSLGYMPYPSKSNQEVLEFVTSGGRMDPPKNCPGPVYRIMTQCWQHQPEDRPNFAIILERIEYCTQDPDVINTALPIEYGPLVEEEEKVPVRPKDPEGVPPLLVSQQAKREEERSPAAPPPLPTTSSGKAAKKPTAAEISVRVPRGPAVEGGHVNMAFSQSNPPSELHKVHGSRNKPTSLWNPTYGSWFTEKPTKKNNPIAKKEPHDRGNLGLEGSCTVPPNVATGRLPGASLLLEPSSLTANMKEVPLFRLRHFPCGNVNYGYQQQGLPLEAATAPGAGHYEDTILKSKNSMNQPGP

Chain of Serine/threonine-protein kinase PAK 4 (Homo sapiens) (O96013 whole entry, looked up): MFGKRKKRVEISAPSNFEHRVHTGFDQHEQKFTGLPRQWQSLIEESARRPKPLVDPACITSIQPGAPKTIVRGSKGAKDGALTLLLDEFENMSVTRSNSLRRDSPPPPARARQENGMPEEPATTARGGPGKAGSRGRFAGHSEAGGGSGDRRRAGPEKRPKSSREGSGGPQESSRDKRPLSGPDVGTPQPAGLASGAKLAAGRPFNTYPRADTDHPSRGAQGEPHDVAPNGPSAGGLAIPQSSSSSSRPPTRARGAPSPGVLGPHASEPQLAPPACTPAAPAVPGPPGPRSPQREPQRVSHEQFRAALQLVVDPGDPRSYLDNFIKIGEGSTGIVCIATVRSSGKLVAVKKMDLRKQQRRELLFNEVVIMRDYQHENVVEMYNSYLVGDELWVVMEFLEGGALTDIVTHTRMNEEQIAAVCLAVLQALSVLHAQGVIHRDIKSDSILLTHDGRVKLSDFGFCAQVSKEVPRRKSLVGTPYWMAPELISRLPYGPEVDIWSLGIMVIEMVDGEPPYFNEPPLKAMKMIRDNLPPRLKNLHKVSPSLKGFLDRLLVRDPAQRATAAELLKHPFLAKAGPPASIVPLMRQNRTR
Chain of Serine/threonine-protein kinase Nek7 (Homo sapiens) (Q8TDX7 whole entry, looked up): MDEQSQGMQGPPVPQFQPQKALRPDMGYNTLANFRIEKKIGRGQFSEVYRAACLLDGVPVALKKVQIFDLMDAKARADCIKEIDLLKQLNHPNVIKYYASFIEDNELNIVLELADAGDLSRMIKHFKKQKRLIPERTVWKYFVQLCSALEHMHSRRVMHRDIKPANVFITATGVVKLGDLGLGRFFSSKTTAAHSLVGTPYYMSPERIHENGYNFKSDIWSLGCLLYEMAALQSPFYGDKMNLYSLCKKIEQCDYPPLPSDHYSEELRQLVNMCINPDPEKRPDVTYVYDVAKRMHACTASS
Chain of Serine/threonine-protein kinase PAK 6 (Homo sapiens) (Q9NQU5 whole entry, looked up, the tested form may be a part): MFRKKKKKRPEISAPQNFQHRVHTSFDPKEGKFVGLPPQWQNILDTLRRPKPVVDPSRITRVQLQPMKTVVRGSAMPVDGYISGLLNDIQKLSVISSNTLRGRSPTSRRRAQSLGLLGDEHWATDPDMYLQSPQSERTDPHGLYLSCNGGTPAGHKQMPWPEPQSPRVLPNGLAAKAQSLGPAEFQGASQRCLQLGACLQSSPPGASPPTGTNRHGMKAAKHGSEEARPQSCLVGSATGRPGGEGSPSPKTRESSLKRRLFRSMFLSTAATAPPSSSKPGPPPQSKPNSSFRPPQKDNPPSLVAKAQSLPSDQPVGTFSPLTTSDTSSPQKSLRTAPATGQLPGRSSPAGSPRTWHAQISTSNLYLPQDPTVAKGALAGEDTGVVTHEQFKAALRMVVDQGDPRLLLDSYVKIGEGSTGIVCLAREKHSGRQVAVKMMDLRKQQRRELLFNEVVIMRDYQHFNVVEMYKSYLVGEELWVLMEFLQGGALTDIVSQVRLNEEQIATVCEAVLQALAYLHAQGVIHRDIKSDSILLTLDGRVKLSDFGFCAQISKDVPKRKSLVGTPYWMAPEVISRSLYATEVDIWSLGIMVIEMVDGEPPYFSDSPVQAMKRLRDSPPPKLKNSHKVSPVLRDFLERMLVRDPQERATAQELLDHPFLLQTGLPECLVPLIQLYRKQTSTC
Chain of PAS domain-containing serine/threonine-protein kinase (Homo sapiens) (Q96RG2 whole entry, the tested form may be a part): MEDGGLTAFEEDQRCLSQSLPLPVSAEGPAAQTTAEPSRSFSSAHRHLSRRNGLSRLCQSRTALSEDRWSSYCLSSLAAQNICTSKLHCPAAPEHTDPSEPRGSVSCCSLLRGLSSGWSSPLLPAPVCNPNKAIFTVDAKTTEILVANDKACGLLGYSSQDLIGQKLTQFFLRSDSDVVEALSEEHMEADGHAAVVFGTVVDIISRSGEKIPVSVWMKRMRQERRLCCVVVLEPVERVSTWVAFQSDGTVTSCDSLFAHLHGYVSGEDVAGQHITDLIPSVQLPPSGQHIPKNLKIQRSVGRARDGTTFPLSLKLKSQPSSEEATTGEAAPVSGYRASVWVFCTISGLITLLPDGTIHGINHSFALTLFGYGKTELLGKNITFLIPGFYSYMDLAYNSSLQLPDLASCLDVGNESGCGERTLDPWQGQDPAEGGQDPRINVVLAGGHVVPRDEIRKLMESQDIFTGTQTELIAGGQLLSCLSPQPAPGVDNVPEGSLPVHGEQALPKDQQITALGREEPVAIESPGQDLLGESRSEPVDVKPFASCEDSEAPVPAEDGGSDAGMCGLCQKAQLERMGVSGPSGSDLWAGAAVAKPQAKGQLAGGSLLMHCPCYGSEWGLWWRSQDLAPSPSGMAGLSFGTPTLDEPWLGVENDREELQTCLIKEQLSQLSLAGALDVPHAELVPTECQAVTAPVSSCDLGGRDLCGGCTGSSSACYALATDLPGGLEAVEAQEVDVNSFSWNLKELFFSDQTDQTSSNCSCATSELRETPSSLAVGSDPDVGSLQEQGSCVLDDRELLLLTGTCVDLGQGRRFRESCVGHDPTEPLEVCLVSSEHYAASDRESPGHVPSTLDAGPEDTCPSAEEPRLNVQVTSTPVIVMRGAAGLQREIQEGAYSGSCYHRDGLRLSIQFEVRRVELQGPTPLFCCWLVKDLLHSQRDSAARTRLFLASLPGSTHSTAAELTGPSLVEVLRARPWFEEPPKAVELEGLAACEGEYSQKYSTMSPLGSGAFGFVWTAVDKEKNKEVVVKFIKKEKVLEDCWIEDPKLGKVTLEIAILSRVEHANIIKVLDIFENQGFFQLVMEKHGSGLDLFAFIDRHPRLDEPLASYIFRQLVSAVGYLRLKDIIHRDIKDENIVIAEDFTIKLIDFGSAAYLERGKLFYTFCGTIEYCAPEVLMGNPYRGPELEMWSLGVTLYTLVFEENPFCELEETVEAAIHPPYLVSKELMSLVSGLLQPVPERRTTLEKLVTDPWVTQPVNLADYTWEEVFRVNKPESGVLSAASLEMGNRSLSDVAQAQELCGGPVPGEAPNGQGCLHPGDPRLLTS
Chain of Ribosomal protein S6 kinase beta-1 (Homo sapiens) (P23443 whole entry, looked up): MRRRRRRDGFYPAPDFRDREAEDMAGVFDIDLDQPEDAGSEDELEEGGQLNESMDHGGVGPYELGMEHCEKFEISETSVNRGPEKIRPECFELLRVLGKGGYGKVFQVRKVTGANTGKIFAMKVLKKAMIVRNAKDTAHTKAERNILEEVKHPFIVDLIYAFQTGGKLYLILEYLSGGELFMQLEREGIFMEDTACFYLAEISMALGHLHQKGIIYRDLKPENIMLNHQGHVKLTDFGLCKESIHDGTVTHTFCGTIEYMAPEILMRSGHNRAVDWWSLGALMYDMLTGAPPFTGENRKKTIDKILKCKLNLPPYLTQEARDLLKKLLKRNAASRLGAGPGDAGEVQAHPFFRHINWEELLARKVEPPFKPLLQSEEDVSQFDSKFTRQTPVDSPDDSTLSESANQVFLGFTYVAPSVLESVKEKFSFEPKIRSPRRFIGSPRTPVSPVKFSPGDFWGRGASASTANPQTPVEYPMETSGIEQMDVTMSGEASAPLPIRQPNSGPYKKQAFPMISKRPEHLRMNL

SMILES | residual activity [1] | residual activity [2] | residual activity [3] | residual activity [4] | residual activity [5] | residual activity [6] | residual activity [7] | residual activity [8] | residual activity [9] | residual activity [10] | residual activity [11] | residual activity [12] | residual activity [13] | residual activity [14] | residual activity [15] | residual activity [16] | residual activity [17] | residual activity [18] | residual activity [19] | residual activity [20]
O=C1NC(=O)/C(=C/c2ccc3c(c2)OC(F)(F)O3)S1 | 73% | 35% | 84% (inactive) | 93% | 100% (inactive) | 97% (inactive) | 107% | 84% | 104% | 76% | 102% | 95% | 80% | 70% | 81% | 78% | 37% | 96% | 70% | 69%
N#C/C(=C(\N)Sc1ccc(N)cc1)c1ccccc1C(F)(F)F | 68% | 56% | 113% (inactive) | 112% | 101% (inactive) | 90% (inactive) | 87% | 95% | 99% | 98% | 101% | 94% | 90% | 89% | 96% | 96% | 105% | 50% | 43% | 65%
COc1ccc(OC)c2c(=S)c3ccccc3[nH]c12 | 115% | 86% | 97% (inactive) | 91% | 103% (inactive) | 97% (inactive) | 85% | 76% | 90% | 73% | 95% | 90% | 115% | 101% | 95% | 80% | 102% | 83% | 57% | 79%
O=C(Nc1cccc(Nc2cc(Nc3cccc(C(F)(F)F)c3)ncn2)c1)C1CC1 | 92% | 110% | 99% (inactive) | 126% | 95% (inactive) | 93% (inactive) | 63% | 27% | 116% | 83% | 94% | 79% | 100% | 98% | 104% | 90% | 64% | 79% | 26% | 88%
COc1cccc(-c2cc(=O)c3ccccc3o2)c1N | 119% | 106% | 114% (inactive) | 114% | 111% (inactive) | 106% (inactive) | 107% | 87% | 103% | 102% | 105% | 96% | 122% | 99% | 96% | 89% | 101% | 83% | 70% | 95%
COc1ccc(C(=O)Nc2sc3c(c2C(N)=O)CCCC3)cc1OC | 106% | 83% | 90% (inactive) | 103% | 87% (inactive) | 83% (inactive) | 88% | 90% | 96% | 90% | 92% | 86% | 104% | 116% | 95% | 93% | 90% | 77% | 54% | 56%
